Hit rate of the full screen: of about 360,000 compounds, about 11,000 (3.1%) were called active. Another 2% or so got no clear call; they are omitted. This excerpt belongs to a sample that is enriched for actives. Unmarked numbers belong to inactive results. Cut-off read from the data, not from the text of the source: active = fluorescence intensity above about 16000; inconclusive = no clear call, values can overlap the other calls; inactive = below that.

The nature of the test: counter-screen for toxin protease inhibitors: compound fluorescence, primary screen, artefact control for toxin protease inhibitor project, biochemical, multiplex microsphere, HTS (AID 624483). The following applies: compound autofluorescence counterscreen, microsphere flow cytometry; hits give high values. (The purpose of a counterscreen is to sort out artefacts and off-target activity.)
For the compound `CCNC(=O)C1CCCN(C(=O)c2cc(F)ccc2C)CC1` (stereo not given), the fluorescence intensity is 3900.

On to `O=C(Nc1ccc(S(=O)(=O)N2CCc3ccccc3C2)cc1)c1ccccc1`, for which the fluorescence intensity was 22600 (active).

Consider `Fc1cnc(N2CCOCC2)nc1NCc1ccccc1`, for which the fluorescence intensity is 19200 (active).

With `COc1cccc(CN2CCC(C(=O)NC(c3ccc4c(c3)OCO4)c3ccccn3)CC2)c1` (stereo not given), the fluorescence intensity is 3800.

For the compound `COc1ccc(OC)c(NC(=S)N2CCc3ccccc3C2)c1`, the fluorescence intensity was 2080.

As for `O=C1C2(c3ccccc3)CN(CCCO)CC1(c1ccccc1)CN(CCCO)C2`, the fluorescence intensity was 10600.

As to `CCCCC[C@H](C)N1C[C@@H](COCc2ccccc2)Oc2cc(N3CC[C@@H](N(C)C)C3)ccc2S1(=O)=O`, the fluorescence intensity is 5700.

Consider `CCCCCc1c(-c2cccc(Br)c2)ncn1CCc1ccccc1OC`, for which the fluorescence intensity was 5900.

`CCCOc1cc(C)c(S(=O)(=O)n2nnc3ccccc32)cc1C`: the fluorescence intensity is 16800 (active).

For the compound `C=CCNCCCCOc1ccccc1`, the fluorescence intensity is 2600.

Regarding `CC1(C)CC(O)C(CCC(O)c2ccccc2)C(C)(C)N1` (stereo not given), the fluorescence intensity is 2520.

`Clc1ccc(CSc2nnc3c(n2)[nH]c2ccccc23)cc1`: the fluorescence intensity was 3690.

For the compound `COc1ccc(NC(=O)C2CCN(S(=O)(=O)c3ccc4[nH]c(=O)oc4c3)CC2)c(OC)c1`, the fluorescence intensity was 4520.

Regarding `O=C(CC1CCCCC1)NCc1ccccc1`, the fluorescence intensity is 3670.

Take `CC1CC(C)CN(CC(=O)N2c3ccccc3CCc3ccccc32)C1` (stereo not given): the fluorescence intensity was 17600 (active).

In the case of `CN(C1CCS(=O)(=O)C1)S(=O)(=O)c1ccc2ccccc2c1` (stereo not given), the fluorescence intensity is 5860.

`O=Cc1c(NCCCN2CCCC2=O)c2ccccc2[nH]c1=O`: the fluorescence intensity is 3940.

With `Cc1ccc2c(C)c(C(=O)N(C)Cc3ccncn3)oc2c1C`, the fluorescence intensity is 5730.

In the case of `CCN(CC)C(=O)CSc1nnc(-c2cnccn2)n1-c1ccc(C)cc1`, the fluorescence intensity is 23200 (active).

For `O=C(COc1ccc(-c2ccccc2)cc1)NN=C1CCCC1`, the fluorescence intensity was 4340.

With `COc1cccc(CN2C(=O)CCC2(C)C(=O)NC2CCCCCC2)c1` (stereo not given), the fluorescence intensity is 21300 (active).

Take `CCOC(=O)C1=C(CNC2CCCCC2)NC(=O)NC1c1cc(C)ccc1C` (stereo not given): the fluorescence intensity is 4280.

In the case of `CCCCc1ccc(S(=O)(=O)NC(=O)C2(C)CCN2C(=O)c2c(C)noc2C)cc1` (stereo not given), the fluorescence intensity is 2860.

Take `COc1ccccc1C1CC(=O)n2c(nc(-c3ccccc3)c2-c2ccccc2)S1` (stereo not given): the fluorescence intensity is 1950.

Take `O=C(NCc1ccc2c(c1)OCO2)c1ccc(Cl)s1`: the fluorescence intensity is 3620.

Consider `CCN1C(=O)[C@H]2[C@@H](c3ccc(C(F)(F)F)cc3)N[C@]3(CCCN(Cc4ccc(Br)cc4)C3=O)[C@H]2C1=O`, for which the fluorescence intensity is 3620.

Take `CC(=O)C1=C(O)C(=O)N(c2ccc(S(N)(=O)=O)cc2)C1c1ccccc1F` (stereo not given): the fluorescence intensity is 2660.

Consider `O=C(NCC(O)c1nc2ccccc2[nH]1)c1ccc(Br)cc1` (stereo not given), for which the fluorescence intensity is 5430.

Regarding `CC(C)(C)C(=O)NC(NC(=S)Nc1ccc(S(N)(=O)=O)cc1)C(Cl)(Cl)Cl` (stereo not given), the fluorescence intensity is 1960.

As to `Cc1ccc(F)c(S(=O)(=O)NC(=O)C2(C)CCN2C(=O)c2ccco2)c1` (stereo not given), the fluorescence intensity was 3860.

Regarding `CCNC(=O)C1(C)CCCN(C(=O)c2ccc3ccccc3n2)C1` (stereo not given), the fluorescence intensity was 2790.

For the compound `O=C(NCc1cccnc1)c1cc(C2CCCCN2C(=O)CCc2ccccc2)on1` (stereo not given), the fluorescence intensity is 3910.

On to `COc1ccc(C(C(=O)NC2CCCC2)N(CCCO)C(=O)Cn2nnc(-c3ccc(C)o3)n2)cc1` (stereo not given), for which the fluorescence intensity was 5780.

As for `CCOC(=O)C1=CC[C@@H](c2ccncc2)N(S(=O)(=O)c2ccc(C)cc2)C1`, the fluorescence intensity is 6280.

Turning to `CCNC(=S)N1CCN(C(=O)c2ccco2)CC1`, the fluorescence intensity is 21900 (active).

On to `CC(=O)Nc1cnc(-c2ccc(O)cc2C)cn1`, for which the fluorescence intensity was 3960.

Take `CC1=NNC(=O)C1CC(=O)N/N=C/c1ccncc1` (stereo not given): the fluorescence intensity is 4920.

In the case of `Cc1ccccc1CSCC(=O)NC(=O)NC(C)(C)C`, the fluorescence intensity is 11200.

For the compound `CC(C)(C)c1nnc(N/N=C/c2ccc(O)cc2)n(N)c1=O`, the fluorescence intensity is 9530.

Consider `C=CCn1c(COc2ccccc2C)nnc1SCC(=O)O`, for which the fluorescence intensity was 2820.

On to `Cc1cccc2cc(CN(Cc3nnnn3Cc3ccccc3)C3CCCC3)c(=O)[nH]c12`, for which the fluorescence intensity was 7870.

In the case of `CCCN1Cc2cccc(C(=O)Nc3ccc(S(=O)(=O)N4CCCCCC4)cc3)c2C1=O`, the fluorescence intensity is 10600.

Turning to `CCOC(=O)C1C(c2ccc(OC)c(OC)c2)c2c([nH][nH]c2=O)CC1(C)O` (stereo not given), the fluorescence intensity is 4630.

`O=C(Nc1ccccc1-c1ccccc1)c1cccs1`: the fluorescence intensity is 4880.

For the compound `CN(C(=O)Cn1nnc(-c2ccc(F)cc2)n1)C1CCS(=O)(=O)C1` (stereo not given), the fluorescence intensity was 6480.

In the case of `O=[N+]([O-])c1c(NCCO)cc(Sc2nc3ccccc3s2)c2nonc12`, the fluorescence intensity is 16100 (active).

With `O=C1CCC(=O)N1CCC(=O)N(C(=O)NC1CCCCC1)C1CCCCC1`, the fluorescence intensity was 3950.

For the compound `O=C(Cc1coc2ccc3ccccc3c12)NCc1cccs1`, the fluorescence intensity is 1980.

Regarding `Cc1nc(C)c(C(=O)Nc2ccc(C)c(F)c2)o1`, the fluorescence intensity was 20400 (active).

`COc1cc(/C=C(/NC(=O)c2ccccc2)C(=O)Nc2cccc(O)c2)c([N+](=O)[O-])cc1OC`: the fluorescence intensity was 11300.

As to `COc1ccc(Cl)cc1NC(=O)c1oc(C)nc1C`, the fluorescence intensity was 11300.

In the case of `COCCn1c(SCC(=O)c2[nH]c(C)c(C(C)=O)c2C)nc2ccccc2c1=O`, the fluorescence intensity is 3120.

Regarding `Cc1ccc(S(=O)(=O)NCC(C)NS(C)(=O)=O)cc1` (stereo not given), the fluorescence intensity is 17300 (active).

As for `Cc1ccc(-n2c(SCC(=O)Nc3ccc4c(c3)OCO4)nnc2-c2ccccn2)cc1`, the fluorescence intensity was 9860.

Turning to `CCOC(=O)c1sc(N)c(C#N)c1COC(=O)C1=COCCO1`, the fluorescence intensity was 4150.

Turning to `Cc1ccc(C)c(NC(=S)NNC(=S)Nc2ccc(C(C)C)cc2)c1`, the fluorescence intensity was 3300.

Regarding `COC(=O)c1[nH]c2ccccc2c1NS(=O)(=O)c1ccc(OC)cc1OC`, the fluorescence intensity is 20900 (active).

Consider `O=C(CN1CCSCC1)N/N=C/c1ccc(F)cc1F`, for which the fluorescence intensity was 23700 (active).

As for `Cn1c(=O)[nH]c(=O)c2c1nc(Br)n2CCCCSc1nc2ccccc2o1`, the fluorescence intensity was 24200 (active).

For the compound `N#Cc1c(/N=C/N2CCCC2)oc(-c2ccccc2)c1-c1ccccc1`, the fluorescence intensity was 3080.
